Our source for the growth values is PubChem BioAssay (NCI).

Common to all, as to assay: NCI-60 one-dose screen, 48 h (100 = growth as untreated, 0 = no growth, -100 = all killed)
Settings in all cases: 10 µM unless noted

Experiment [1] has as its system NCI-H23 lung.
Experiment [2] has as its system NCI-H226 lung.
The test system of experiment [3] is NCI-H322M lung.
Experiment [4] concerns HOP-62 NSCLC.
Experiment [5] relates to NCI-H460 lung.
The subject of experiment [6] is HOP-92 NSCLC.
Experiment [7] has as its system NCI-H522 lung.
Experiment [8] has as its system A549/ATCC NSCLC.
The test system of experiment [9] is 786-0 renal.
In experiment [10] the test system is COLO 205 colon.
Experiment [11] has as its system DU-145 prostate.
Experiment [12] has as its system K-562 leukemia.
Experiment [13] deals with MALME-3M melanoma.
Experiment [14] deals with MDA-MB-231 breast.
In experiment [15] the test system is RXF 393 renal.
The test system of experiment [16] is SF-268 CNS.
Experiment [17] has as its system SF-295 CNS.
The test system of experiment [18] is SF-539 CNS.
The subject of experiment [19] is UACC-257 melanoma.
The subject of experiment [20] is M14 melanoma.

Compounds without any hit were thinned out: in the full panel of roughly 83,000, 20% have a hit.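 Results are percent growth after 48 hours of single-concentration exposure. 100 means growth as in untreated cells, lower positive values show inhibition; negative values down to -100 show cell death.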 Values without a mark were called inactive. Activity calls are given as the source filed them. How the source made its calls: active means growth percent below 10; inactive means the rest.

Regarding `Nc1c(C(=O)Nc2ccccn2)sc2nc3c(cc12)CCCC3`, the growth was 69% in experiment [1]; 82.8% in [2]; 78.7% in experiment [3]; 45.3% in experiment [4]; 25.3% in experiment [5]; 60.2% in [6]. In addition, the growth in experiment [7] is 29.2%; in experiment [8], 46.4%; in experiment [9], 48.7%; in experiment [10] it was 49.5%; in experiment [11], 72%; in [12], 14.1%. In addition, the growth in experiment [13] is 62.7%; in [14] it was 66.5%; in experiment [15], 84.7%; in experiment [16] it was 62.4%; in experiment [17], 34%; in [18], 39.3%. Besides, the growth in experiment [19] was 67.8%; in [20], 18%.

For `O=C(CCc1nnc2sc(OCc3ccccc3)nn12)c1nc2ccc([N+](=O)[O-])cc2[nH]1`, the growth was 84.6% in experiment [1]; 94.8% in experiment [2]; 93.3% in experiment [3]; 102% in experiment [4]; 105% in experiment [5]; 106% in experiment [6]. The growth was 79.2% in experiment [7]; 94.3% in experiment [8]; 108% in experiment [9]; 99.5% in [10]; 103% in [11]; 87.7% in [12]. Moreover, the growth in experiment [13] is 96.1%; in [14], 95.7%; in [15], 123%; in experiment [16] it was 94.5%; in experiment [17], 97%; in experiment [18], 98.4%. For the same molecule, the figures for the growth in experiment [19] and in [20] were 106% and 102%, respectively.

Consider `C=CCn1c(SCC(=O)Nc2ccc(C(=O)/C=C/c3cc(OC)c(OC)c(OC)c3)cc2)nnc1-c1ccccc1`, for which the growth is 93% in experiment [1]; 88.5% in experiment [2]; 104% in experiment [3]; 117% in experiment [4]; 89.8% in experiment [5]; 150% in [6]. For the same molecule, the growth in experiment [7] was 82.8%; in experiment [8], 85.1%; in [9], 93.1%; in experiment [10], 101%; in [11], 76.7%; in experiment [12] it was 48.9%. The growth was 91% in [13]; 98.9% in [14]; 97.8% in experiment [15]; 93.5% in experiment [16]; 92.6% in experiment [17]; 96.2% in [18]. Moreover, the growth in [19] is 81.4%; in experiment [20] it was 86.9%.

Take `CC1=C(CCCOC(=O)NCCCl)C2=C(C)C3(CC3)[C@@](C)(O)C(=O)C2=C1`: the growth in [1] was -0.524% (active); in [2], 70%; in experiment [3], 41.1%; in experiment [4] it was -3.61% (active); in experiment [5] it was 3.59% (active); in [6] it was 8.91% (active). For the same molecule, the growth is 26.6% in experiment [7]; 17.9% in [8]; 11.6% in experiment [9]; 3.83% (active) in [10]; 12.4% in [11]; 85.9% in experiment [12]. For the same molecule, the growth in experiment [13] was 34.6%; in experiment [14], 44.8%; in experiment [15], -69.2% (active); in experiment [16], 14.1%; in [17] it was 1.44% (active); in experiment [18] it was 42.6%. Also, the growth in experiment [19] is 48.5%; in [20], 17.9%.

In the case of `CCCCCCN1C(=O)CN=C1Nc1ccc2cc3ccc(NC4=NCC(=O)N4CCCCCC)cc3nc2c1`, the growth was 64.8% in experiment [1]; 81.7% in experiment [2]; 79.7% in [3]; 82.4% in [4]; 57.5% in experiment [5]; 82.9% in experiment [6]. For the same molecule, the growth was -9.83% (active) in [7]; 74.5% in experiment [8]; 36.1% in experiment [9]; 40.3% in experiment [10]; 40.5% in experiment [11]; -12.1% (active) in experiment [12]. Besides, the growth in experiment [13] was 71.5%; in experiment [14] it was 30.7%; in [15], 11.6%; in experiment [16], 47.5%; in experiment [17], 82.7%; in experiment [18], 76.6%. The values for the growth in experiment [19] and in experiment [20] were 103% and 68.2%, respectively.

For the molecule `COc1ccc2[nH]c(=O)c(/C=C/C(=O)c3ccccc3OC)cc2c1`, the growth was 21.3% in [1]; 38.9% in experiment [2]; 18.3% in experiment [3]; 8.67% (active) in [4]; 1.79% (active) in [5]; -12% (active) in [6]. For the same molecule, the growth in [7] was 3.93% (active); in experiment [8], 10.4%; in [9], 8.21% (active); in experiment [10], 20.4%; in experiment [11], 10.8%; in experiment [12] it was 4.24% (active). The growth in [13] was 38.6%; in experiment [14] it was 0.317% (active); in [15], -7.9% (active); in experiment [16] it was 9.36% (active); in [17], 8.29% (active); in experiment [18], -10% (active). The growth in experiment [19] is 37.6%; in [20], 13.8%.

For `COC(=O)c1cc2c3c(cc(O)c2[nH]1)N(C(=O)C1Cc2cc(OC)c(OC)c(OC)c2N1)CC3CCl` (stereo not given), the growth was -48.7% (active) in experiment [1]; -35.1% (active) in experiment [2]; -16.2% (active) in experiment [3]; -54.7% (active) in experiment [4]; -17.9% (active) in [5]; -35.9% (active) in experiment [6]. The growth in experiment [7] is -60.6% (active); in experiment [8], -21% (active); in [9] it was -47.6% (active); in experiment [10] it was -70.4% (active); in experiment [11], -99.1% (active); in experiment [12], 1.56% (active). Moreover, the growth in [13] is -58.1% (active); in experiment [14], -41.3% (active); in experiment [15], -99.4% (active); in experiment [16], -5.75% (active); in experiment [17] it was -40.6% (active); in experiment [18] it was -74.7% (active). Also, the growth in experiment [19] is -72.3% (active); in experiment [20], -25.1% (active).
